# GCN5L2 inh = inhibitors of human GCN5L2 histone acetyltransferase. GCN5L2 HAT assay, ThioGlo1 CoA-SH fluorescence. actives 0.21% (n = 390,000). Potency, µM (titrated, usually from 58.9 µM), without a hit: at the highest dose activity change, negative = inhibition, actives largely listed as inhibitors; also: % is scaled to controls: 0 for no effect and ±100 for the full control effect
#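 ThioGlo1-coupled HAT assay: 20nM GCN5L2, 70uM acetyl-CoA, 75uM H3(1-25) peptide, pH 7.5. Fluorescence read at 340/540nm at start and after 20 min at room temperature.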
# GLP-1R agonist = GLP-1 receptor (human) agonism | HEK293 GLP-1R CRE-luciferase, luminescence, 4-6 h; cells express a hypersensitive GLP-1R form | Potency, µM (titrated, usually from 45.6 µM), for inactives: at the top dose activation, hits mostly activators | actives 0.007% (n = 380,000) | AID 624172 | P43220; also: % of control where 0% means no effect
# PTHR1 ag = activates the human parathyroid hormone receptor PTHR1; HEK293 GP2 PTHR1 cells, GloSensor cAMP luminescence, 1 h; AID 743266; Potency, µM (series often up to 115 µM), without a hit: at the top dose activation, actives largely listed as activators; actives 0.075% (n = 410,000); also: nearly all actives have a fitted effect of over 55% in size
# Target sequence (Q03431 whole entry, looked up): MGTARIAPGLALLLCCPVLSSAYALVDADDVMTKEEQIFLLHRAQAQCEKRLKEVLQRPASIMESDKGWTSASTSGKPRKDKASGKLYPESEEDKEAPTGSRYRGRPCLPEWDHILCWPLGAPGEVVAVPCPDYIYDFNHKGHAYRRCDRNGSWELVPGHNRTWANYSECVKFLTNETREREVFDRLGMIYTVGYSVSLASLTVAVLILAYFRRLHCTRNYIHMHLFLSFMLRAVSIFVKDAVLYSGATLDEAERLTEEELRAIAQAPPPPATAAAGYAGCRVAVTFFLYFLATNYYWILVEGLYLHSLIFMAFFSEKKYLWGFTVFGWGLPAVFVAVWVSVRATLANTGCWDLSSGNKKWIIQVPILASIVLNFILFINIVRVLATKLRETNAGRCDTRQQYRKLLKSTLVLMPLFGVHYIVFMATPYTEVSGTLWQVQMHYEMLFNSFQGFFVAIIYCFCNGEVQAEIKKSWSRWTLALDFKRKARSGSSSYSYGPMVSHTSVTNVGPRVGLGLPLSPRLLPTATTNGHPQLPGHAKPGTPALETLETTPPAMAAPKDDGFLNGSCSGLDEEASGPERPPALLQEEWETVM
#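 HEK-293-derived GP2 cells expressing PTHR1 and a GloSensor cAMP reporter, 3,000/well, plated overnight, given luciferin plus IBMX (each 0.5 mM as added) for 1 h at 37 °C, then compound for 1 h at 37 °C. Luminescence was read after 15 min at room temperature.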
# HEK293 tox = cytotoxicity in counter-screen for GLP-1R inverse agonists | HEK293 cAMP-luciferase reporter cells, luminescence, 24 h | Potency, µM (top dose mostly 38.3 µM), without a hit: at the highest dose activity change, negative = inhibition, usual class: inhibitors | actives 0.13% (n = 410,000) | AID 624418;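 also: loss of luciferase light is scored as toxicity; % is scaled to controls: 0 for no effect and ±100 for the full control effect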
#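 Luminescence readout: signal drop marks cytotoxicity. Plated cells grew 12 h at 37 °C, 5% CO2, received 23 nL compound for 24 h, then got luciferase reagent, read after 12 min at RT.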
# RGS4 inh = blocks human RGS4-accelerated GTP hydrolysis. Transcreener GDP fluorescence polarization, RGS4-accelerated GTP hydrolysis. Potency, µM (highest dose often 114 µM), for the others: at the top dose activity change, negative = inhibition, actives largely listed as inhibitors. actives 0.039% (n = 390,000); also: % is scaled to controls: 0 for no effect and ±100 for the full control effect; nearly all actives have a fitted effect of over 75% in size
#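 MLSMR compounds (23 nl, pin-transferred) preincubated 10 min at room temperature with a 500nM (2x) first reagent, then RGS4 at 900nM (2x) plus Transcreener GDP mix added; fluorescence polarization (620/688 nm) read before and after 90 min at 30 °C.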
# GLP-1R inv ag = inverse agonists of human GLP-1 receptor. P43220. actives 1.6% (n = 410,000). HEK293 GLP-1R CRE-luciferase, luminescence, 24 h; GLP-1R form is constitutively active. Potency, µM (series often up to 38.3 µM), without a hit: top-dose activity change, negative = inhibition, usual class: inhibitors; also: % is scaled to controls: 0 for no effect and ±100 for the full control effect; nearly all actives have a fitted effect of over 55% in size
#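 HEK293 cells stably co-expressing a cAMP-responsive luciferase reporter and constitutively active GLP-1R were seeded, incubated 12 h, then exposed to compounds for 24 h at 37 C. Luminescence was read 12 min after detection reagent; inverse agonists lower signal.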
# * marks the source's active call; other numbers are inactive results; i = inactive; ? = inconclusive; / = not tested or not shown; [ ] = dose if it differs, or a comment. This is a sample that favours compounds with a hit; in the whole collection about 1.8% have one here. Calls follow the shape of the dose curve; as a rule, active = well fitted curve in the direction sought with a large enough effect; inconclusive = small, poorly fitted or top-dose-only effect, or another doubt; inactive = no such curve, though single readings can be large; an effect the other way counts as inactive or inconclusive. Potency is read from the fitted curve at half-maximal effect.
SMILES,GCN5L2 inh,GLP-1R agonist,PTHR1 ag,HEK293 tox,RGS4 inh,GLP-1R inv ag
CCOC(=O)c1cnc(-n2nc(C)cc2C)nc1NCCc1ccccc1,-9%,-3%,i,?,-19%,?
CCOC(=O)c1cc(C)n(-c2ccccc2)c1C,-10%,17%,i,2%,7%,4%
COc1ccc(NC(=O)N(C)[C@H]2C[C@H]3c4[nH]c5ccc(-c6ccc(OC)cc6)cc5c4CCN3C[C@H]2[C@H](C)O)cc1,/,-3%,10%,?,/,7.1µM*
CC(=O)C1=C(c2ccccc2)N(C(C)=O)n2c(nnc2C2CCCCC2)S1,-5%,/,-12%,-1%,-19%,13µM*
CC(=O)OCC(CO)OC(C)=O (stereo not given) (tested in a mixture with another compound),-6%,/,/,/,/,/
O=c1[nH][nH]c(=S)n1C1CCCCC1,16µM*,0%,i,1%,-128%,18%
COc1ccc(S(=O)(=O)n2nc(-c3ccc(Cl)cc3)cc2N)cc1,-9%,4%,-36%,-19%,-7%[56.9 µM],10µM*
COc1ccc(CN(C(=O)c2ccco2)c2ccccc2)cc1,3%,27%,i,-4%,-7%,?
C[C@H](CO)N1C[C@H](C)[C@@H](CN(C)S(=O)(=O)c2ccc(F)cc2)Oc2ccc(NC(=O)Nc3ccc(C(F)(F)F)cc3)cc2C1=O,-7%,-4%,i,-27%,-7%,?
Cc1oc(-c2ccccc2)cc1C(=O)Nc1cccc(C(=O)O)c1,-10%,-11%,i,2%,-1%,7%
CCCCn1c(N)c(N(CCOC)C(=O)COc2ccc(Cl)cc2)c(=O)[nH]c1=O,-12%,-1%,i,3%,-13%,19%
CCN(Cc1ccc(OC)c(F)c1)C(C)C(=O)Nc1ccc(S(=O)(=O)N2CCCC2)cc1 (stereo not given),-8%,9%,i,3%,-15%,?
CC(=O)Nc1ccc(C=NNC(=O)CCCC(=O)NN=Cc2ccc(NC(C)=O)cc2)cc1,/,0%,-23%,-8%,0%,?
Cc1cc(/C=N/NC(N)=S)c(C)n1-c1ccc(Cl)c(Cl)c1,2%,8%,-9%,3.2µM*,-34%,?
c1ccc2c(CCC3CCNCC3)c[nH]c2c1,/,6%,/,/,/,/
CCC(C)Sc1ccc(-c2nc3ccc(C)cn3c2NCc2ccccc2)cc1OC (stereo not given),-27%,-4%,i,-25%,25%,2.8µM*
COc1ccc(N(Cc2cccs2)C(=O)COc2cccc(C)c2C)cc1,-17%,/,-28%,-7%,1%,?
COC(=O)c1ccc(CSc2ccccc2NC(=S)Nc2cccc(SC)c2)o1,/,14%,-31%,-17%,/,13µM*
Cc1cc(C)c(NC(=O)Cn2c(=O)n(CCc3ccccc3)c(=O)c3ccccc32)c(C)c1,-6%,-3%,-6%,3%,17%,-1%

# Bioassay records from PubChem.
